Test results published in PubChem BioAssay AID493185 (National Center for Advancing Translational Sciences (NCATS), 2011).
Calls of active or inactive are those of the source. Where a call stands in place of a potency, no number is given. The call rests on the fitted dose curve; in most records, active means well fitted activation curve with a large enough effect; inconclusive means small, poorly fitted or top-dose-only effect; inactive means no such curve, though single readings can be large or run the other way.

Assay: Counterscreen for Identifying a Potential Treatment of Ataxia-Telangiectasia: Hit Validation
Conditions: cell-free AlphaLISA/AlphaScreen artifact counterscreen, PBS only, no cells; series mostly up to 76.9 µM
Text: NIH Chemical Genomics Center [NCGC]
NIH Molecular Libraries Probe Centers Network [MLPCN]
Assay Submitter (PI): Wei Zheng and Yosef Shiloh
Ataxia-telangiectasia (A-T) is a devastating and progressive disease for which, there is no cure. Although A-T is a multisystem disease, it is stereotyped characterized by its neurological symptoms such as truncal ataxia, due to cerebellar cortical degeneration of the Purkinje and granule cells. Other symptoms of A-T are telangiectasias (dilated blood vessels), primary immunodeficiency, marked sensitivity to ionizing radiation (IR), chromosomal instability and predisposition to cancer.
The underlying genetic cause of A-T is null mutations in the ATM (A-T mutated) gene. ATM is a nuclear serine/threonine kinase that functions as a master regulator of the cellular responses to double strand breaks (DSBs) in the DNA. Upon activation by DSBs, ATM phosphorylates a plethora of downstream targets, including KAP-1 on […]. KAP-1 phosphorylation occurs shortly in response to DSBs and mediates global chromatin relaxation, which facilitates DSB repair. To screen for small molecules that will compensate for the loss of ATM in cells derived from A-T patients, we monitored KAP-1 phosphorylation as a readout for ATM-like activity using an AlphaLISA assay.
3. Library compounds, 23 nl, 76.7 - 0.61uM dilution series final concentration
4. Incubation, 60 min, 37C, 5% CO2, 95% humidity
6. Incubation, 30 min, 37C, 5% CO2, 95% humidity
7. Reagent, 1 ul, Premixed detection reagents and lysis buffer
8. Reagent, 1 ul, 0.6% Antifoam A
9. Incubation, 6 hr, 25C, 95% humidity
10. Readout, EnVision, EnVision plate reader. AlphaScreen 1536-well protocol
PBS was dispensed into medium-binding white solid-bottom tissue culture treated Kalypsys plates with a Multidrop dispenser. Detection reagent and lysis buffer was 3.75nM Rab-a-pKAP1 antibody bound to 75 ng/ul AlphaScreen SA donor bead, 3.75 nM Biot-M-a-KAP1 antibody bound to AlphaLISA protein A acceptor bead, 0.5x protease inhibitor cocktail and 0.25x PerkinElmer lysis buffer. EnVision protocol for 1536-well AlphaScreen read (30ms excitation, 100ms read), about 10 min/plate. This assay is similar to the primary screen but is without cells. It aims to identify artifacts of the assay platform and unspecific hits.
Potency means the concentration at half of the fitted maximal effect.

Row | SMILES | Potency
1 | CCOc1cccc(-c2nnc(SCC(=O)Nc3cc(C)ccc3OC)n2N)c1 | inactive
2 | CC(C)(C)NC(=O)c1cccc2c1-c1ccccc1C2=O | inactive
3 | CCOC(=O)N1CCN(C(=O)CCc2nc3sc4c(c3c(=O)[nH]2)CCCC4)CC1 | inactive
4 | COc1ccc(-c2nc3n(c2C)Cc2ccccc2-3)cc1 | 32.8 µM (active)
5 | CC1=NOC2(C1)N(C)c1ccccc1C2(C)C (stereo not given) | inactive
6 | C(=N\Nc1ccccn1)/c1c[nH]c2ccccc12 | inactive
7 | COc1cc(CCC(=O)OCC(=O)N2CCc3ccccc32)cc(OC)c1OC | inactive
8 | CCC(C)Nc1nc(N)c([N+](=O)[O-])c(NCCO)n1 (stereo not given) | inactive
9 | COc1ccccc1OC(=O)Nc1ccc(Cl)cc1 | 6.54 µM (active)
10 | CCOC(=O)C1=C(C)N(c2ccc(OC)cc2)C(=O)/C1=C\c1ccc(O)c(OCC)c1 | inactive
11 | CCC(=O)c1ccc2c(c1)OCCO2 | inactive
12 | CCc1ccc(C2c3[nH]c4ccccc4c3CCN2C(=O)c2cc[n+]([O-])cc2)cc1 (stereo not given) | inactive
13 | Cc1[nH]c2c(C)cccc2c1CN1CCC(CO)(Cc2ccccc2)CC1 | inactive
14 | Nc1nc2ccccc2cc1-c1cccs1 | inactive
15 | Cn1cnc([N+](=O)[O-])c1SCCO | inactive
16 | NC(=O)C1CCN(Cc2nc3cc(C(F)(F)F)ccc3c(=O)[nH]2)CC1 | inactive
17 | O=C(Nc1cc(S(=O)(=O)N2CCOCC2)ccc1Cl)c1cc(=O)c2ccccc2o1 | inactive
18 | CCN1C/C(=C/c2sccc2C)c2nc3ccccc3c(C(=O)O)c2C1 | inactive
19 | CCC[C@H]1CCCC/C=C\CCCC(=O)OCCN1C(=O)OC(C)(C)C | inactive
20 | Cc1ccc2c(c1)C(c1ccccc1)N(C(=O)CC(C)C)CC(=O)N2 (stereo not given) | inactive

Row | SMILES | Potency
21 | CC(C)CNS(=O)(=O)c1cc(C(=O)O)c(Cl)cc1Cl | inactive
22 | CCN(c1ccccc1)S(=O)(=O)c1ccc(Cl)c(C(=O)N(CC2CCCO2)C2CCS(=O)(=O)C2)c1 (stereo not given) | inactive
23 | Cc1nc(SCC(=O)Nc2cc(C(N)=O)cc(C(N)=O)c2)c2c(C)c(C)sc2n1 | 51.9 µM (active)
24 | COc1ccccc1S(=O)(=O)Nc1ccc(-c2nnc3n2CCCCC3)cc1 | inactive
25 | Cc1ccnc(NC(=O)c2ccccc2NC(=O)c2ccccc2)c1 | inactive
26 | Cc1nc(Nc2ccc(Cl)cc2)c2oc3ccccc3c2n1 | inactive
27 | Cc1cc2nc3ccc(=[N+](C)C)cc-3sc2cc1N | 26 µM (active)
28 | Cc1cc2c(c(=O)o1)C(CCC1CCCCC1)C(C#N)=C(N)O2 (stereo not given) | inactive
29 | C=Cc1c(C)c2cc3[nH]c(cc4nc(cc5nc(cc1[nH]2)C(C)=C5CCC(=O)O)C(CCC(=O)O)=C4C)c(C)c3C=C | 29.2 µM (active)
30 | CC1=C/C(=C\C=C(C#N)C#N)N(C)c2ccccc21 | inactive
31 | COC1=C(N)C(=O)c2nc(-c3nc(C(=O)O)c(C)c(-c4ccc(OC)c(OC)c4O)c3N)ccc2C1=O | inactive
32 | S=c1[nH]nc(C2CCCCC2)n1/N=C/c1ccc(Br)cc1 | inactive
33 | O=C(/C(=C/c1ccc(Cl)cc1)c1nc2ccccc2[nH]1)c1cccs1 | inactive
34 | COc1ccc(C2c3ccc(O)cc3Oc3ncn(CC(C)C)c(=N)c32)cc1 (stereo not given) | inactive
35 | COc1ccc(-c2cc(C(F)(F)F)c(C#N)c(SCC(=O)O)n2)cc1OC | inactive
36 | Cc1ccc(OC(=O)c2cc(C)nn2C(C)(C)C)cc1 | inactive
37 | O=C1CN(C(=O)NCC(=O)N[C@H](C(=O)O)c2ccccc2)c2ccccc2N1 | inactive
38 | COc1ccc(C(=O)/C=C/C(=O)N(CC(=O)NC2CCCCC2)Cc2ccccc2)c(O)c1 | inactive
39 | c1ccc2c(c1)nc(Nc1ccc(N3CCCCC3)cc1)c1nncn12 | inactive
40 | COc1ccc(N(C)S(=O)(=O)c2cccc(C(=O)OCC(=O)NCc3ccccc3OC)c2)cc1 | inactive
